Of roughly 8,800 targets only a part is listed; those with a hit were picked by preference. About 0.5% of all pairs of compound and target were hits. Unmarked numbers belong to inactive results.
Assays:
Experiment in all cases: log2 fold change, soluble protein after heating vs DMSO (PISA); higher = thermal stabilisation; K562 lysate, 10 uM; active = over 0.2 and 3.5 SD of the protein, either way, in both replicates (recomputed)
lapatinib = compound: CS(=O)(=O)CCNCc1ccc(-c2ccc3ncnc(Nc4ccc(OCc5cccc(F)c5)c(Cl)c4)c3c2)o1 [lapatinib]
Outline: (§1)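 K562 pellets were dounce-homogenised in PBS pH 7.4 with 1 mM MgCl2, and the crude extract at 1 mg/mL protein was treated with 10 μM compound for 30 min. Aliquots were heated for 3 min across 48°C-58°C, pooled, and brought to 0.5% NP-40 at 4°C; soluble protein was the supernatant after 21,000xg for 90 min. Soluble protein was quantified by TMTpro 16plex LC-MS/MS with channel sums equalised, and reported as log2 fold change in thermal stability against DMSO controls, with values from duplicates.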

pictilisib = compound: CS(=O)(=O)N1CCN(Cc2cc3nc(-c4cccc5[nH]ncc45)nc(N4CCOCC4)c3s2)CC1 [pictilisib]
Outline: as §1

crizotinib = compound: C[C@@H](Oc1cc(-c2cnn(C3CCNCC3)c2)cnc1N)c1c(Cl)ccc(F)c1Cl [crizotinib]
Outline: as §1

[1] = compound: C[C@H](C1=CC=C(C=C1)C(=O)NC2=C3C=CNC3=NC=C2)N
Outline: as §1

duvelisib = compound: C[C@H](Nc1ncnc2nc[nH]c12)c1cc2cccc(Cl)c2c(=O)n1-c1ccccc1 [duvelisib]
Outline: as §1

gandotinib = compound: Cc1cc(Nc2cc(CN3CCOCC3)c3nc(C)c(Cc4ccc(Cl)cc4F)n3n2)n[nH]1 [gandotinib]
Outline: as §1

tozasertib = compound: Cc1cc(Nc2cc(N3CCN(C)CC3)nc(Sc3ccc(NC(=O)C4CC4)cc3)n2)n[nH]1 [tozasertib]
Outline: as §1

doramapimod = compound: Cc1ccc(-n2nc(C(C)(C)C)cc2NC(=O)Nc2ccc(OCCN3CCOCC3)c3ccccc23)cc1 [doramapimod]
Outline: as §1

bafetinib = compound: Cc1ccc(NC(=O)c2ccc(CN3CC[C@H](N(C)C)C3)c(C(F)(F)F)c2)cc1Nc1nccc(-c2cncnc2)n1 [bafetinib]
Outline: as §1

[2] = compound: Cc1cccc(CC(=O)N2CCc3c2ccc(-c2cn(C)c4ncnc(N)c24)c3F)n1
Outline: as §1

Sequence of UniProt Q99871 (Q99871 whole entry, looked up): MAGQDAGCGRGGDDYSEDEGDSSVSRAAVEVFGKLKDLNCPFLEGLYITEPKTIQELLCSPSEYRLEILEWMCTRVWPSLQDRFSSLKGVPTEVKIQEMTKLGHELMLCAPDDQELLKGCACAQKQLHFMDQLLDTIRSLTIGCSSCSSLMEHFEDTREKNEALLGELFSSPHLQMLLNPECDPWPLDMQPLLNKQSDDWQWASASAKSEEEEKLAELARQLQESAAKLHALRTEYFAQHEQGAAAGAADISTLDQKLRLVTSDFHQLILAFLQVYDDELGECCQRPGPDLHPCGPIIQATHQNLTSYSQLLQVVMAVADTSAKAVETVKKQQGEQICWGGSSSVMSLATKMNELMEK
Sequence of UniProt Q9ULR0 (Q9ULR0 whole entry, looked up): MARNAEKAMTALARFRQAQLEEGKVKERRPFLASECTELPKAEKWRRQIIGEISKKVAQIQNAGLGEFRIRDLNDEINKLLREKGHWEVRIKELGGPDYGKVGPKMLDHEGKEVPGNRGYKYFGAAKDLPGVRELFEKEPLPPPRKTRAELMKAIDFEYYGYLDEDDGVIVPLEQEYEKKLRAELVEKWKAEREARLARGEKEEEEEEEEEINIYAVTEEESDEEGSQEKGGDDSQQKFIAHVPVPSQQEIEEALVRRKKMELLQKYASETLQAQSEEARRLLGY
Sequence of UniProt Q9NPR9 (Q9NPR9 whole entry, looked up): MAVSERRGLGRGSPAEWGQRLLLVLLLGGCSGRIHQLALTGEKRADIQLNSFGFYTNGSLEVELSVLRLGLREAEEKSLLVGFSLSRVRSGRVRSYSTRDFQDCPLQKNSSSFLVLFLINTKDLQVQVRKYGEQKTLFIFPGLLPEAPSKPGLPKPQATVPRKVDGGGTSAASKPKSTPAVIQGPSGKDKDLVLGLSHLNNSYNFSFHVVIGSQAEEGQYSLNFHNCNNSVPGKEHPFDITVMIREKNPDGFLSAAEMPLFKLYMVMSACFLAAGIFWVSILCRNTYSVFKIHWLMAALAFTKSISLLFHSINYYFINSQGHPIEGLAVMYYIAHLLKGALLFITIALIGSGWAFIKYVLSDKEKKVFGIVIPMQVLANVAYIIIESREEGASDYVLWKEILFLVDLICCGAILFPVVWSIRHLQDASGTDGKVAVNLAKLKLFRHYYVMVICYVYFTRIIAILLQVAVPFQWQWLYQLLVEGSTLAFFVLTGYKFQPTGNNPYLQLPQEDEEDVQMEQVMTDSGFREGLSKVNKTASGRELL
Sequence of UniProt Q92805 (Q92805 whole entry, looked up): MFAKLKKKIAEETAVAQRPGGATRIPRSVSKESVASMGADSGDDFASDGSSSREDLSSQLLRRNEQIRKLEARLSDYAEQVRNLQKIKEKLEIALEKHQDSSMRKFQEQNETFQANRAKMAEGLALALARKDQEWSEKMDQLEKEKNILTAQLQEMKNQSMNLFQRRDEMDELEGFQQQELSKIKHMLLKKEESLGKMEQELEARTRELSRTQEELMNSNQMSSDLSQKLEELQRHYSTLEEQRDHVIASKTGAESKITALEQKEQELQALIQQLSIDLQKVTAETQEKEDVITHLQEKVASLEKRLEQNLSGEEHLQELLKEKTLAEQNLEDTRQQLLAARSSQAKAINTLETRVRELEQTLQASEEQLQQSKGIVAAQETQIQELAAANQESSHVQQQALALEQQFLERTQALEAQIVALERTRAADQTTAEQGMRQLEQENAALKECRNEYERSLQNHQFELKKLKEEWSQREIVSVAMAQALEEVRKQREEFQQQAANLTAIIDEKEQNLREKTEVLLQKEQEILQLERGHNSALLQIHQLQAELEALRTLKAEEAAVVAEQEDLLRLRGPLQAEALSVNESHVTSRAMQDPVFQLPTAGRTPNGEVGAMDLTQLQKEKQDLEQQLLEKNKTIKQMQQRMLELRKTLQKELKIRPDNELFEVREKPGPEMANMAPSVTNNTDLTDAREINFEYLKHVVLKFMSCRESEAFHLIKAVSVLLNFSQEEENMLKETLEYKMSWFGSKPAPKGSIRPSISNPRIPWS
Sequence of UniProt O15379 (O15379 whole entry, looked up): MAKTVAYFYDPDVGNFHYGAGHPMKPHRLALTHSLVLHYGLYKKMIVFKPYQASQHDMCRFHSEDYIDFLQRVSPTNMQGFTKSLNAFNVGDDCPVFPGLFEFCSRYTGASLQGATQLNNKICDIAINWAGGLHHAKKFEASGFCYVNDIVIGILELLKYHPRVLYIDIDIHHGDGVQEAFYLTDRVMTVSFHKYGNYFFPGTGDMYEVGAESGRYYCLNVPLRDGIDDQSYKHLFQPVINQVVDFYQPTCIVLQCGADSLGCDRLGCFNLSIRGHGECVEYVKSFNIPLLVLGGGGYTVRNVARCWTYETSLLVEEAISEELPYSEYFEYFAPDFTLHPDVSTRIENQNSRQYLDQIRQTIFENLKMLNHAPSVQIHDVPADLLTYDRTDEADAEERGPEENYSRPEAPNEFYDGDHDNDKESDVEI
Sequence of UniProt Q8NEC7 (Q8NEC7 whole entry, looked up): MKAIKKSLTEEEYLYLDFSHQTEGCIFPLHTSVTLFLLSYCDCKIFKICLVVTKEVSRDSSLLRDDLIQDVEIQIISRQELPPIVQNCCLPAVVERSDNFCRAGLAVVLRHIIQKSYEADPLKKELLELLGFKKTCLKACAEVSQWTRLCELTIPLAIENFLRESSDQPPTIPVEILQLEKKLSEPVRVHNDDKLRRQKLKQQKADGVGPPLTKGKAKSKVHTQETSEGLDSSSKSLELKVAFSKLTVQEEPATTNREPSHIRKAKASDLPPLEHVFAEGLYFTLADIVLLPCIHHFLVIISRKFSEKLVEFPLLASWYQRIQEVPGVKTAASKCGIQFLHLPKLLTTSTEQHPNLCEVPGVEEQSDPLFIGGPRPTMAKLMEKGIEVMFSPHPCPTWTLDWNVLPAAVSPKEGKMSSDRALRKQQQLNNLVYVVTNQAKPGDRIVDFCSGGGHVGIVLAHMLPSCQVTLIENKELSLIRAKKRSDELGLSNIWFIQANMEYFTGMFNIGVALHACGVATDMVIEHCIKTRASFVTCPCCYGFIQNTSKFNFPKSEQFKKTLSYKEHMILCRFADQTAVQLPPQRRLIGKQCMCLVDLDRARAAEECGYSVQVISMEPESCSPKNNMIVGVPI
Sequence of UniProt Q8NC54 (Q8NC54 whole entry, looked up): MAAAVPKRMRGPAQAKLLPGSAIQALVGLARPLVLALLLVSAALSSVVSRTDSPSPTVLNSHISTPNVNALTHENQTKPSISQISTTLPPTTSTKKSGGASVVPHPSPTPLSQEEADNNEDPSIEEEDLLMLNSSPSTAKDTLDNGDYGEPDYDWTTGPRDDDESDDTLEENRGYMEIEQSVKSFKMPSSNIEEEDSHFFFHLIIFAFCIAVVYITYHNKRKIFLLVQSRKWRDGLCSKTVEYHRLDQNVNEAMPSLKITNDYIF
Sequence of UniProt Q5T447 (Q5T447 whole entry, looked up): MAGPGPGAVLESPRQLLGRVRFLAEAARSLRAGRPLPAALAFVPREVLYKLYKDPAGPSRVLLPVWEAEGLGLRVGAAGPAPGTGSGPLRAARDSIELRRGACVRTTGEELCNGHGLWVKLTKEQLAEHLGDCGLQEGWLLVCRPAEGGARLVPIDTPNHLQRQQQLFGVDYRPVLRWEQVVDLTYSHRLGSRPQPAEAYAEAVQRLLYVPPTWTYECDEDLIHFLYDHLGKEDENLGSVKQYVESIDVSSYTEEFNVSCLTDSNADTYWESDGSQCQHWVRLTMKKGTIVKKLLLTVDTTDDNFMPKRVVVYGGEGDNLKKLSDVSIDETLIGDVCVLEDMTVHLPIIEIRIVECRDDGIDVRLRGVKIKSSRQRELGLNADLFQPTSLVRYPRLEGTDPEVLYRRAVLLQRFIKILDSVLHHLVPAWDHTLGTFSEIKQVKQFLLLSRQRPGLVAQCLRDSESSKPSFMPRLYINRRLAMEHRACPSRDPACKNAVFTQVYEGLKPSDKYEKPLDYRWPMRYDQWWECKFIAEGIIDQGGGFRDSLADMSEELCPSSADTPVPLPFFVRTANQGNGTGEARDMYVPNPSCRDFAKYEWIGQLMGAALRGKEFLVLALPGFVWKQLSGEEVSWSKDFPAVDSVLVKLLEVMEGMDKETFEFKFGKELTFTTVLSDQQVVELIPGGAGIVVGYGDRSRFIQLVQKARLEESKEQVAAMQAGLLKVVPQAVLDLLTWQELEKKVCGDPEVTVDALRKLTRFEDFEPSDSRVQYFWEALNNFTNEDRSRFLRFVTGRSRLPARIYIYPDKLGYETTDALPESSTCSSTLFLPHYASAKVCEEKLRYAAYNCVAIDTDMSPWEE
Sequence of UniProt P82970 (P82970 whole entry, looked up): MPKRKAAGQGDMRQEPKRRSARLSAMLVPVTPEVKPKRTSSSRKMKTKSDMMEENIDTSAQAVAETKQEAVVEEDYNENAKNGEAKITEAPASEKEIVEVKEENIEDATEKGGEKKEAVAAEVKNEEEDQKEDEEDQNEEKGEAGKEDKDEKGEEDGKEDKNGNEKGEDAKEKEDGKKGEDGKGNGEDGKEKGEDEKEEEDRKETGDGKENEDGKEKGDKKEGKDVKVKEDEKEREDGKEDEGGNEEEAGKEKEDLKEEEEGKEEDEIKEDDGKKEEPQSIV
Sequence of UniProt Q9H4A6 (Q9H4A6 whole entry, looked up): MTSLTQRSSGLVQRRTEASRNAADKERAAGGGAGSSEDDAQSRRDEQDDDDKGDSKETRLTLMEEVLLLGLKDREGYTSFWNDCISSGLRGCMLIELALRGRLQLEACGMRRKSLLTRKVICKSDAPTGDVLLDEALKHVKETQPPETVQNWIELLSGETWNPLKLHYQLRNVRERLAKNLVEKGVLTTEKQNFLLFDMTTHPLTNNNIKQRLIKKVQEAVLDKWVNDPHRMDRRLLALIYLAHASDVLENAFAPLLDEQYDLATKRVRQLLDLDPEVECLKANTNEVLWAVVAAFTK
Sequence of UniProt Q96AB3 (Q96AB3 whole entry, looked up): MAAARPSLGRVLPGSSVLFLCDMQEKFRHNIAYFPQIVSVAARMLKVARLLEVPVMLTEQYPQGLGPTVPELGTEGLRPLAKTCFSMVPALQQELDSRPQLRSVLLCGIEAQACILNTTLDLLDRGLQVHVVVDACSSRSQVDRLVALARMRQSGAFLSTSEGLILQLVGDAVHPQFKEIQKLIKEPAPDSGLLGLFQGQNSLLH

| Target | log2 fold change (lapatinib) | log2 fold change (pictilisib) | log2 fold change (crizotinib) | log2 fold change [1] | log2 fold change (duvelisib) | log2 fold change (gandotinib) | log2 fold change (tozasertib) | log2 fold change (doramapimod) | log2 fold change (bafetinib) | log2 fold change [2] |
| --- | --- | --- | --- | --- | --- | --- | --- | --- | --- | --- |
| HADHA (UniProt P40939) | 0.1 | 0.077 | 0.063 | -0.01 | 0.037 | 0.129 | -0.013 | 0.207 | 0.032 | -0.053 |
| GSTCD (UniProt Q8NEC7) | -0.006 | -0.015 | -0.037 | -0.058 | 0.09 | 0.036 | -0.037 | 0 | -0.053 | 0.01 |
| HECTD3 (UniProt Q5T447) | -0.047 | -0.098 | -0.034 | -0.001 | -0.006 | -0.013 | 0.018 | 0.056 | -0.13 | -0.004 |
| HMGN5 (UniProt P82970) | -0.058 | 0.032 | 0.046 | 0.239 | 0.018 | -0.081 | 0.02 | -0.066 | 0.013 | -0.184 |
| GPR108 (UniProt Q9NPR9) | 0.022 | 0.03 | -0.01 | -0.121 | -0.043 | 0.237 (active) | 0.024 | 0.04 | 0.044 | -0.043 |
| HMGB2 (UniProt P26583) | 0.006 | 0.021 | 0.052 | 0.266 (active) | -0.01 | -0.16 | -0.022 | -0.088 | 0.14 | -0.244 (active) |
| ISY1 isoform 1 (UniProt Q9ULR0) | -0.033 | 0.011 | 0.01 | -0.022 | 0.019 | 0.078 | -0.035 | 0.016 | -0.013 | 0.016 |
| HAUS5 (UniProt O94927) | -0.036 | -0.017 | -0.071 | 0.05 | 0.044 | -0.098 | -0.002 | 0.032 | -0.042 | -0.029 |
| ISOC2 (UniProt Q96AB3) | -0.036 | 0.038 | 0.023 | 0.05 | -0.038 | -0.076 | -0.065 | -0.014 | -0.058 | 0.095 |
| HAUS7 isoform 2 (UniProt Q99871) | 0.022 | 0.012 | -0.053 | 0.102 | -0.063 | -0.156 | -0.113 | 0.072 | -0.139 | 0.015 |
| IRAK4 (UniProt Q9NWZ3) | -0.021 | -0.018 | 0.175 | 0.012 | 0.026 | -0.082 | 0 | 0.011 | -0.013 | 0.012 |
| HEATR6 (UniProt Q6AI08) | -0.014 | -0.033 | -0.112 | -0.037 | 0.084 | 0.003 | -0.003 | -0.011 | 0.054 | 0.045 |
| KDM1A (UniProt O60341) | -0.01 | -0.029 | -0.036 | -0.055 | -0.025 | -0.056 | -0.031 | 0.015 | -0.016 | 0.025 |
| HARS (UniProt P12081) | 0.008 | 0.01 | -0.009 | 0.028 | 0.014 | -0.052 | 0.006 | 0.003 | 0.015 | -0.01 |
| GSK3A (UniProt P49840) | -0.026 | 0.207 | 0.069 | -0.002 | 0.016 | 0.641 (active) | -0.017 | 0.002 | 0.008 | -0.02 |
| KCT2 (UniProt Q8NC54) | -0.005 | -0.018 | 0.048 | -0.331 (active) | 0.018 | 0.277 (active) | 0.005 | -0.028 | -0.023 | 0.099 |
| GMDS (UniProt O60547) | -0.019 | -0.035 | -0.01 | 0.004 | 0.012 | -0.013 | -0.016 | 0.018 | 0.001 | -0.021 |
| HDAC3 (UniProt O15379) | 0.02 | 0.008 | 0.015 | 0.076 | -0.067 | -0.015 | 0.054 | -0.024 | -0.005 | -0.045 |
| GOLPH3 (UniProt Q9H4A6) | 0.007 | -0.013 | -0.123 | -0.049 | 0.005 | 0.034 | 0.025 | 0.031 | -0.073 | 0.045 |
| IGF2BP2 isoform 6 (UniProt Q9Y6M1) | 0.084 | – | – | – | – | – | – | – | – | – |
| HDAC3 (UniProt E7ESJ6) | -0.073 | – | – | – | – | – | – | – | – | – |
| IMPACT (UniProt Q9P2X3) | 0.012 | 0.044 | 0.083 | 0.077 | -0.015 | 0.065 | 0.026 | -0.044 | -0.098 | -0.096 |
| GSK3B isoform 2 (UniProt P49841) | -0.083 | 0.191 | 0.003 | 0.018 | -0.02 | 0.59 | -0.078 | 0.03 | -0.041 | -0.06 |
| GOLGA1 (UniProt Q92805) | -0.406 (active) | 0.007 | 0.012 | 0.056 | -0.101 | 0.024 | -0.087 | 0.001 | -0.066 | -0.025 |
| GON4L (UniProt Q3T8J9) | 0.006 | -0.04 | -0.05 | -0.066 | -0.045 | 0.391 | -0.054 | -0.011 | -0.07 | 0.01 |
| INTS8 (UniProt Q75QN2) | 0.028 | 0.104 | -0.046 | 0.015 | -0.051 | -0.163 | 0.04 | 0.021 | -0.142 | 0.036 |
| IMPDH2 (UniProt P12268) | 0.027 | 0.043 | -0.007 | -0.011 | -0.012 | -0.04 | -0.017 | 0.029 | 0.041 | 0.012 |
| HSPA8 (UniProt P11142) | 0.004 | 0.022 | 0.023 | 0.012 | 0.005 | -0.014 | 0.006 | 0.001 | 0.059 | -0.01 |
| HMGN4 (UniProt O00479) | 0.038 | -0.044 | 0.047 | 1.19 (active) | -0.074 | -0.421 | 0.078 | -0.163 | 0.6 | -0.551 |

— the supplement of paper PMC10849652
